Records with an inconclusive call do not appear. Active and inactive are the calls of the source. Unless noted, calls come from the whole dose curve.
Experiments:
[1] = Nuclear factor erythroid 2-related factor 2/antioxidant responsive element (Nrf2/ARE) small molecule agonists: qHTS cell viability counter screen in human keratinocytes (AID 1919968; active = well fitted curve in the direction sought with a large enough effect in the repeat runs; an effect the other way counts as inactive or inconclusive; note: nearly all actives have a fitted effect of over 55% in size)
How it was run: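 CellTiter-Fluor fluorescence, read 1 h after reagent, gave viability in the same wells as the ARE-luciferase assay. KeratinoSens cells (1,500/well) had 23 h compound exposure at 37 C/5% CO2 following 5 h plating.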

[2] = Nuclear factor erythroid 2-related factor 2/antioxidant responsive element (Nrf2/ARE) small molecule agonists: luciferase reporter gene qHTS assay in human keratinocytes (AID 1919969); note: nearly all actives have a fitted effect of over 35% in size
[3] = target: Gonadotropin-releasing hormone receptor (Homo sapiens) (UniProt P30968); assay: Human gonadotropin-releasing hormone receptor (GnRHR) small molecule agonists, calcium flux assay in GnRHR-HEK293 cells (AID 1920063); note: nearly all actives have a fitted effect of over 35% in size
How it was run: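 Agonist mode: compounds at 15 concentrations, in triplicate, went onto calcium dye-loaded GnRHR-HEK293 cells. Intracellular calcium was then followed as 480/540 nm fluorescence at 1 s intervals over 3 min.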

[4] = target: KiSS-1 receptor (Homo sapiens) (UniProt Q969F8); assay: Human kisspeptin (KISS1R) small molecule agonists, calcium flux assay in KISS1R-HEK293 cells (AID 1920064; active = well fitted curve in the direction sought with a large enough effect in the repeat runs; an effect the other way counts as inactive or inconclusive)
How it was run: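 Agonist mode: intracellular calcium rise tracked at 1 s intervals over 3 min (480/540 nm) immediately after compound addition to dye-loaded KISS1R-HEK293 stable cells. Each compound tested at 15 concentrations in triplicate.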

[5] = G protein-coupled receptor (GPCR) small molecule agonists, calcium flux assay: HEK293 wild type cell line counter screen (AID 1920065)
How it was run: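 Calcium flux counter screen: compound added in agonist mode at 15 concentrations in triplicate to dye-loaded parental HEK293 cells. Fluorescence (480/540) read kinetically for 3 min; ATP served as positive control.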

[6] = p53 small molecule agonists, cell-based qHTS assay with human liver microsomes (AID 1963577);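 note: p53 response element beta-lactamase reporter cells with liver microsomes plus NADPH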
How it was run: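 HLM-supplemented p53RE-bla reporter assay: 16 h compound exposure at 37 C, microsomes and NADPH each 0.5 mg/mL final, read by fluorescence intensity.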

[7] = p53 small molecule agonists, cell-based qHTS assay with rat liver microsomes (AID 1963578)
How it was run: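 Quantitative HTS of the Tox21 10K library: p53RE-bla cells, rat liver microsomes plus NADPH at 0.5 mg/mL final each, 16 h at 37 C, beta-lactamase fluorescence detection.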

[8] = p53 small molecule agonists, cell-based qHTS assay with human liver microsomes: qHTS cell viability counter screen (AID 1963579); note: nearly all actives have a fitted effect of over 45% in size
How it was run: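 Viability of p53RE-bla cells is measured as CellTiter-Glo luminescence following a 16 h, 37 C incubation with compound, liver microsomes from human donors and NADPH.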

[9] = p53 small molecule agonists, cell-based qHTS assay: qHTS cell viability counter screen (AID 1963581); note: nearly all actives have a fitted effect of over 45% in size
How it was run: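 Counter screen read by CellTiter-Glo luminescence (ATP content, 30 min at room temperature), run in the same wells as the beta-lactamase reporter read. HCT-116 p53RE-bla cells saw compounds for 16 h at 37 C.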

[10] = p53 small molecule agonists, cell-based qHTS assay (AID 1963582; active = well fitted activation curve with a large enough effect in the signal ratio in the repeat runs, not every such curve was filed as active; the % refers to the signal ratio)
How it was run: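 Read-out is beta-lactamase FRET fluorescence after 2 h at room temperature with LiveBLAzer B/G substrate. p53 response element-bla cells were treated 16 h at 37 C with compounds in DMSO, added 5 h after seeding.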

[11] = target: 5-hydroxytryptamine receptor 2A (Homo sapiens) (UniProt P28223); assay: 5-hydroxytryptamine receptor 2A (HTR2A) small molecule antagonists, cell-based qHTS assay (AID 1963586); note: nearly all actives have a fitted effect of over 45% in size
How it was run: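 CHO cells stably expressing human HTR2A were plated for 18 h at 37 C, then loaded with calcium dye for 1 h. Compounds were preincubated 5 min at room temperature before DOI (4 nM solution) was added. Kinetic fluorescence was read for 3 min.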

[12] = target: 5-hydroxytryptamine receptor 2A (Homo sapiens) (UniProt P28223); assay: 5-hydroxytryptamine receptor 2A (HTR2A) small molecule agonists, cell-based qHTS assay (AID 1963587); note: nearly all actives have a fitted effect of over 30% in size
How it was run: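 Kinetic calcium-flux fluorescence (2 min, 1 sec intervals) after compound addition in agonist mode. HTR2A-CHO cells were cultured 18 h, then dye-loaded 1 h at 37 C.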

[13] = target: Muscarinic acetylcholine receptor M1 (Homo sapiens) (UniProt P11229); assay: Cholinergic receptor muscarinic 1 (CHRM1) small molecule antagonists, cell-based qHTS assay (AID 1963588); note: nearly all actives have a fitted effect of over 40% in size
How it was run: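 Compounds were tested at 15 concentrations in three independent runs. Dye-loaded CHRM1-CHO cells were exposed 5 min at room temperature before stimulation by acetylcholine added at 50nM. Intracellular calcium was read kinetically on FDSS for 3 min.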

[14] = target: Muscarinic acetylcholine receptor M1 (Homo sapiens) (UniProt P11229); assay: Cholinergic receptor muscarinic 1 (CHRM1) small molecule agonists, cell-based qHTS assay (AID 1963589); note: nearly all actives have a fitted effect of over 35% in size
How it was run: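 Agonist-mode calcium-flux screen: compounds at 15 concentrations, three independent runs, were pin-transferred onto dye-loaded human CHRM1-CHO cells. Fluorescence was then recorded kinetically every second over minutes.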

[15] = cAMP Responsive Elements (CRE) small molecule agonists, cell-based qHTS assay (AID 1963590)
How it was run: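 Agonist mode: compound added to CRE-bla HEK 293T cells (2,000/well, 18 h after plating) for 3 h at 37 C/5% CO2. Reporter activity detected via FRET beta-lactamase substrate, 2 h room-temperature loading.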

[16] = cAMP Responsive Elements (CRE) small molecule antagonists, cell-based qHTS assay (AID 1963591; active = well fitted inhibition curve with a large enough effect in the signal ratio in the repeat runs, not every such curve was filed as active; the % refers to the signal ratio)
How it was run: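 Antagonist mode: compounds are added alongside the adenylyl cyclase activator NKH477 (0.25 uM final) to CRE-bla HEK293T cells for 3 h. LiveBLAzer FRET substrate, 2 h at room temperature, reports bla expression.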

[17] = target: Beta-2 adrenergic receptor (Homo sapiens) (UniProt P07550); assay: Adrenergic beta2 receptor (ADRB2) small molecule antagonists, cell-based qHTS assay (AID 1963592); note: series mostly up to about 92 µM; nearly all actives have a fitted effect of over 50% in size
How it was run: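 Assay format: CHO-ADRB2 cells, 18-20hr seeding at 37C/5% CO2, then compound plus 1nM isoproterenol agonist mix for 0.5hr RT. Homogeneous time-resolved fluorescence cAMP detection after 1hr, expressed as 665/615 nm ratio.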

[18] = target: D(2) dopamine receptor (Homo sapiens) (UniProt P14416); assay: Dopamine D2 receptor (DRD2) small molecule agonists, cell-based qHTS assay (AID 1963594); note: nearly all actives have a fitted effect of over 35% in size
How it was run: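 cAMP accumulation in DRD2-HEK293 cells measured by HTRF after 1 h detection; compounds added 10 min before NKH477 (200nM […]) forskolin-analogue stimulation, 30 min at room temperature, with Ro20-1724 present at 0.1 mM final.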

[19] = p53 small molecule agonists, cell-based qHTS assay with rat liver microsomes: qHTS cell viability counter screen (AID 1963580); note: nearly all actives have a fitted effect of over 45% in size
How it was run: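 Rat liver microsome (0.5 mg/mL final) and NADPH (0.5 mg/mL final) co-incubation with compounds for 16 h at 37 C on HCT-116 p53RE-bla cells; cytotoxicity taken from intracellular ATP luminescence.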

[20] = target: D(2) dopamine receptor (Homo sapiens) (UniProt P14416); assay: Dopamine D2 receptor (DRD2) small molecule antagonists, cell-based qHTS assay (AID 1963595; active = well fitted inhibition curve with a large enough effect in the signal ratio in the repeat runs, with a control signal flat; the % refers to the signal ratio; note: potency is the fitted concentration of half-maximal effect)
How it was run: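 HTRF cAMP read-out at 665 and 620 nm emission (340 nm excitation). Antagonist mode: compounds were tested against 12 nM quinpirole in DRD2-HEK293 cells, with 200 nM NKH477 raising cAMP and 0.1 mM Ro20-1724 blocking its breakdown.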
% is set by controls: 0 for no effect and ±100 for the full control effect.

Muscarinic acetylcholine receptor M1 (Homo sapiens), sequence (P11229 whole entry, looked up): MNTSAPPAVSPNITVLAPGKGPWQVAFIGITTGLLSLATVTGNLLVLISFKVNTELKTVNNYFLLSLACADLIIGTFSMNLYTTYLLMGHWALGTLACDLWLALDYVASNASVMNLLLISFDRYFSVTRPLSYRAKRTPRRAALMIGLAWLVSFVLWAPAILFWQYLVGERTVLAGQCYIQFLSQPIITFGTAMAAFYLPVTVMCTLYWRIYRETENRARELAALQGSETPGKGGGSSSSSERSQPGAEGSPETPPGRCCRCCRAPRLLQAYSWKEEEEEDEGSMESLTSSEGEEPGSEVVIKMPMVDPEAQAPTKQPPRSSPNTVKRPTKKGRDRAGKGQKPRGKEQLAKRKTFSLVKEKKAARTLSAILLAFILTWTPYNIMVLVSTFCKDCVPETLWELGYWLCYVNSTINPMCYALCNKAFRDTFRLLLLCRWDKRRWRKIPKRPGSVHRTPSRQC
Gonadotropin-releasing hormone receptor (Homo sapiens), sequence (P30968 whole entry, looked up): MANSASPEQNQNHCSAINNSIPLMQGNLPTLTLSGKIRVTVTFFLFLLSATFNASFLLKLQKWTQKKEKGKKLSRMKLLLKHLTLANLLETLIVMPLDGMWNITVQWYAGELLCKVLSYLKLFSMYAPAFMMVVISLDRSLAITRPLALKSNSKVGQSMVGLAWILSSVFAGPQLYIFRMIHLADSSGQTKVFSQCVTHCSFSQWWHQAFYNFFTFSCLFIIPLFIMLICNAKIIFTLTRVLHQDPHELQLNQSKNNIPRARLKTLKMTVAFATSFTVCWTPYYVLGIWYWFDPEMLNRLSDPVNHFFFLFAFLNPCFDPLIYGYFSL
D(2) dopamine receptor (Homo sapiens), sequence (P14416 whole entry, looked up): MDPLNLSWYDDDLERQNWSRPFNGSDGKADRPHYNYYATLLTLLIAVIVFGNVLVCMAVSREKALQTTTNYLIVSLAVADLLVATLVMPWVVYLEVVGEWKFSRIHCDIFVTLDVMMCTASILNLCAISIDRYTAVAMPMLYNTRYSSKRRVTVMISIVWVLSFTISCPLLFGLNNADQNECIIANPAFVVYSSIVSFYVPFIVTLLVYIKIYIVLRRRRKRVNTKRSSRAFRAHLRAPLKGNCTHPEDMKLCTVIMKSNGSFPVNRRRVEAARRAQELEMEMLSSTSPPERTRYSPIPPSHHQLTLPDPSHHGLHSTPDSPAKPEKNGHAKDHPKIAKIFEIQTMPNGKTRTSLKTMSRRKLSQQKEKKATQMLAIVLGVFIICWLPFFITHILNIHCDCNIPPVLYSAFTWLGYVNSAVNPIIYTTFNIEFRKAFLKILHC
5-hydroxytryptamine receptor 2A (Homo sapiens), sequence (P28223 whole entry, looked up): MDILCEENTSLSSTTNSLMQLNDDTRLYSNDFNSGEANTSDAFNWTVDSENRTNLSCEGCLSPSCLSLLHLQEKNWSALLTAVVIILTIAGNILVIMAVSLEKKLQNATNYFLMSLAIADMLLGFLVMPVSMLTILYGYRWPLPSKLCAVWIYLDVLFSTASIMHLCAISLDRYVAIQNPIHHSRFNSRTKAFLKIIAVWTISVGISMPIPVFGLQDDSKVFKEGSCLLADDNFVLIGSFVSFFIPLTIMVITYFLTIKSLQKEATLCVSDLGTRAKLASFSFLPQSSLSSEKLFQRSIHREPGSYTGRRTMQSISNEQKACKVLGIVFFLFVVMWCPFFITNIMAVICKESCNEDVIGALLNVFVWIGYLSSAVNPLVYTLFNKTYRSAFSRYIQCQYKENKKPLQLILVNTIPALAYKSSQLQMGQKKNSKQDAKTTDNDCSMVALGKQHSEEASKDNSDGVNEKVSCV
KiSS-1 receptor (Homo sapiens), sequence (Q969F8 whole entry, looked up): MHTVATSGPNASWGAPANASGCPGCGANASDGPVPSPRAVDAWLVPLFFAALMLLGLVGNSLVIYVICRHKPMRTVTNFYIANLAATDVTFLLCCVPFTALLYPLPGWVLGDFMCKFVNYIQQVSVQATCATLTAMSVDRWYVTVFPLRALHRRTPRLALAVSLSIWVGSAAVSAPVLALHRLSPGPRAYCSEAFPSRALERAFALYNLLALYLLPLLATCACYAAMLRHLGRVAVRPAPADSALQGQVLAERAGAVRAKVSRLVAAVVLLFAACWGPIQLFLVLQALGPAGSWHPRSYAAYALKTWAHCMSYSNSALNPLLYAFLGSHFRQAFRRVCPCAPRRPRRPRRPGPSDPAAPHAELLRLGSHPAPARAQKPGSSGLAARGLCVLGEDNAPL
Beta-2 adrenergic receptor (Homo sapiens), sequence (P07550 whole entry, looked up): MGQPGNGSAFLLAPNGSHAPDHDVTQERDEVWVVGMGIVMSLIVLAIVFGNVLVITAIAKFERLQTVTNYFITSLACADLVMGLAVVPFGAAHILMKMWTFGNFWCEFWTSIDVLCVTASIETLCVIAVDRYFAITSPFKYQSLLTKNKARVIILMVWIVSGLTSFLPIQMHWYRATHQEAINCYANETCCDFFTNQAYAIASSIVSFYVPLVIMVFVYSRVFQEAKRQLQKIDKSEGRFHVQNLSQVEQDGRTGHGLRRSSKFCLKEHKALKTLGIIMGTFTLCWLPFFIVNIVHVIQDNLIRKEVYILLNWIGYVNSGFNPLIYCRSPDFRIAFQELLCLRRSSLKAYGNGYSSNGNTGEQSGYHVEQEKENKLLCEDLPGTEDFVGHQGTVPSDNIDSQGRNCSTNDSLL

O=C(CCCCC(=O)Nc1c(I)cc(I)c(C(=O)O)c1I)Nc1c(I)cc(I)c(C(=O)O)c1I
inactive: Potency [1] | Potency [2] | Potency [3] | outcome [4] | outcome [5] | Potency [6] | Potency [7] | Potency [8] | Potency [9] | Potency [10] | Potency [11] | Potency [12] | Potency [13] | Potency [14] | Potency [15] | Potency [16] | Potency [17] | Potency [18]

CN(C)CCCN1c2ccccc2Sc2ccccc21
active: Potency [20] 29.8 µM
inactive: Potency [1] | Potency [2] | Potency [3] | outcome [4] | outcome [5] | Potency [6] | Potency [7] | Potency [8] | Potency [19] | Potency [15] | Potency [16]

COC(=O)C(C)(C)C
inactive: Potency [1] | Potency [2] | Potency [3] | outcome [4] | outcome [5] | Potency [6] | Potency [7] | Potency [8] | Potency [19] | Potency [12] | Potency [13] | Potency [15] | Potency [16] | Potency [17] | Potency [18] | Potency [20]

CCOC(C)=O
inactive: Potency [1] | Potency [2] | Potency [3] | outcome [4] | outcome [5] | Potency [6] | Potency [7] | Potency [8] | Potency [9] | Potency [10] | Potency [11] | Potency [12] | Potency [13] | Potency [14] | Potency [15] | Potency [16] | Potency [17] | Potency [18] | Potency [20]

CCCCCCCCCCOS(=O)(=O)O
inactive: Potency [1] | Potency [2] | Potency [3] | outcome [4] | outcome [5] | Potency [6] | Potency [7] | Potency [8] | Potency [9] | Potency [10] | Potency [11] | Potency [12] | Potency [13] | Potency [14] | Potency [15] | Potency [16] | Potency [17] | Potency [18]

CCCCC1=NC2(CCCC2)C(=O)N1Cc1ccc(-c2ccccc2-c2nn[nH]n2)cc1
inactive: Potency [1] | Potency [2] | Potency [3] | outcome [4] | outcome [5] | Potency [6] | Potency [7] | Potency [8] | Potency [19] | Potency [17] | Potency [18] | Potency [20]

[O]=[Bi]
inactive: activity change, negative = cytotoxicity [1] 4.16% [at 8.39 µM] | activity, positive = activation [2] 29.8% [at 8.39 µM] | activity change [3] 0.29% [at 5.22 µM, stronger effect = higher value] | activation [4] 0.437% [at 6.97 µM] | activation [5] 0.259% [at 5.23 µM] | activation [6] -14.4% [at 5.99 µM] | activation [7] 0.191% [at 5.99 µM] | activity change, negative = cytotoxicity [8] -5.49% [at 5.99 µM] | activity change, negative = cytotoxicity [9] 5.64% [at 5.99 µM] | activation [10] 6.59% [at 5.99 µM] | activity, negative = inhibition [11] 2.38% [at 5.62 µM] | activation [12] 0.438% [at 7.02 µM] | activity, negative = inhibition [13] 3.36% [at 5.58 µM] | activation [14] 0.394% [at 6.97 µM] | activation [15] -0.129% [at 8.39 µM] | activity change, negative = inhibition [16] -10.4% [at 8.39 µM] | activity change, negative = inhibition [17] 6.45% [at 8.39 µM] | activation [18] 0.151% [at 8.39 µM] | activity change, negative = inhibition [20] -14.1% [at 8.38 µM]
